High-throughput results deposited in PubChem BioAssay by National Center for Advancing Translational Sciences (NCATS).
The sample as a whole holds a higher share of hits than the screen did.
TbPYK inhibitor = qHTS of Trypanosoma Brucei Inhibitors; TbPYK enzyme, Kinase-Glo Plus ATP luminescence, 45 min; Potency, µM (highest dose often 76.8 µM), inactives show top-dose activity, negative = inhibition, hits mostly inhibitors; 410,000 compounds, 0.12% hits; AID 624173, 2012; also: potency is read from the fitted curve at half-maximal effect; % is scaled to controls: 0 for no effect and ±100 for the full control effect; nearly all actives have a fitted effect of over 50% in size
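T. brucei PYK with substrate was exposed to pin-transferred compounds across a concentration series, then started with 130 uM ADP (final). After 45 min at room temperature, Kinase-Glo Plus luminescence was read, normalized and curve-fitted.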
FBPA Giardia inh = qHTS Assay for Inhibitors of Fructose-1,6-bisphosphate Aldolase from Giardia Lamblia | AID 2451, 2010 | Potency, µM (top dose mostly 59.6 µM), for inactives: top-dose activity, negative = inhibition, actives largely listed as inhibitors | purified Giardia FBPA | 290,000 compounds, 0.71% hits; also: potency is read from the fitted curve at half-maximal effect; % is scaled to controls: 0 for no effect and ±100 for the full control effect; nearly all actives have a fitted effect of over 55% in size
Target sequence (A8B2U2 whole entry, looked up): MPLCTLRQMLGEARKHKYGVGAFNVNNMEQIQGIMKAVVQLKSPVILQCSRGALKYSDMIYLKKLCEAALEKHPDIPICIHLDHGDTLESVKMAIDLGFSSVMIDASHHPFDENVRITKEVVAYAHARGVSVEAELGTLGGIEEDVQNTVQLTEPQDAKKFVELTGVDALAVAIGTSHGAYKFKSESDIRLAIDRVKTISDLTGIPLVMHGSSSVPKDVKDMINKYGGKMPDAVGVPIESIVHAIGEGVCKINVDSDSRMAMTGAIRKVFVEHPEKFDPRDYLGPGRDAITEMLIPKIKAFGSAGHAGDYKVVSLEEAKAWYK
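40 nM FBPA preincubated 10 min at RT with compound (up to 57.5 uM final), then substrate plus GAPDH/TPI/NAD/arsenate coupling and diaphorase/resazurin added. Fluorescence read after 20 min at RT, 525/598 nm.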
RE007 growth inh = qHTS Assay for Inhibitors of the HIV-1 protein Vpr; S. pombe RE007 Vpr strain, BacTiter-Glo ATP luminescence, 24 h; Potency, µM (series often up to 92.2 µM), inactives show at the top dose activity change, negative = less growth, hits mostly inhibitors; 360,000 compounds, 0.21% hits; AID 651644, 2012; active = well fitted falling curve with a large enough effect; inconclusive = small, poorly fitted or top-dose-only effect; inactive = no such curve, though single readings can be large or run the other way; also: potency is read from the fitted curve at half-maximal effect; % is scaled to controls: 0 for no effect and ±100 for the full control effect; nearly all actives have a fitted effect of over 50% in size
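Fission yeast RE007 carrying one integrated HIV-1 vpr copy, seeded at OD 0.01 in PMG+AL medium with 23 nL pinned compound. Grown 24 h at 30 degrees; viability read by BacTiter-Glo luminescence after 5 min.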
Shiga inhibitor = A qHTS for Small Molecule Inhibitors of Shiga Toxin; Vero cells, Shiga toxin protein synthesis inhibition reporter; inhibition, % at 38.7 µM; 290,000 compounds, 9.2% hits; in the data active = inhibition mostly above about 28%, no sharp cut-off; inactive = mostly below about 43%; also: 0% is about no effect
LmPK inhibitor = qHTS Assay for Inhibitors of Leishmania Mexicana Pyruvate Kinase (LmPK); Q27686; purified LmPK, Kinase-Glo ATP luminescence, 1 h; Potency, µM (highest dose often 57.5 µM), for the others: top-dose activity change, negative = inhibition, usual class: inhibitors; 290,000 compounds, 0.37% hits; AID 1721, 2009; also: potency is read from the fitted curve at half-maximal effect; % is scaled to controls: 0 for no effect and ±100 for the full control effect
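Kinase-Glo luminescence read after 1 h RT reaction of 0.1 nM LmPK with 0.5 mM PEP and 0.1 mM ADP. Activity scaled between uninhibited and enzyme-free controls.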
CHX counter = Cycloheximide Counterscreen for Small Molecule Inhibitors of Shiga Toxin | cell reporter, cycloheximide protein synthesis inhibition counterscreen | max response, % | 300,000 compounds, 12% hits | AID 2314, 2010; in the data active = max response mostly above about 13%, no sharp cut-off; inactive = mostly below about 14%; also: read at 38.3 µM for the half of the compounds with a filed dose; 0% is about no effect
* hit, by the source's call; u = inconclusive; x = no result given; [ ] = another dose, or the depositor's remark. Unless noted, calls follow the shape of the dose curve; as a rule, active = well fitted curve in the direction sought with a large enough effect; inconclusive = small, poorly fitted or top-dose-only effect, or another doubt; inactive = no such curve, though single readings can be large; an effect the other way counts as inactive or inconclusive.

SMILES | TbPYK inhibitor | FBPA Giardia inh | RE007 growth inh | Shiga inhibitor | LmPK inhibitor | CHX counter
Cc1ccc(S(=O)(=O)N(CC(=O)Nc2ccccc2C(=O)O)c2ccccc2)cc1 | -4% | -4% | 0% | -17 | 8% | -2
Cc1ccc(NC(=S)Nc2cccc3cnccc23)cc1C | -2% | u | -29% | 54 | 1% | 32*
Nc1c(-c2ccc(Cl)cc2)cnn1-c1cccc(C(F)(F)F)c1 | 0% | 0% | -5% | 41 | 4% | 19
N#Cc1ccc(COC(=O)c2cc(=O)c3ccccc3o2)cc1 | -5% | -1% | 0% | -5 | 4% | 2
CC[N+](CC)(CC)CCOC(=O)C(C1CCCC1)C1CCCC1 | -2% | x | x | x | x | x
O=C(CSc1ccsc1[N+](=O)[O-])Nc1cc(F)ccc1F | 4% | -12% | 2% | 45* | 0% | 19*
C/C(CC(=O)Nc1cc(C)ccn1)=N\NC(=O)c1cccc(C)c1O | 1% | x | u | 69* | 4% | 26*
O=C(O)c1ccccc1C(=O)Nc1ccccn1 | 1% | -3% | -3% | 11 | 1% | 8
COc1cccc(/C=N/n2nnnc2N)c1O | -3% | -7% | -12% | 59* | -12% | 21*
Cc1ccc(NC(=O)N2CCC(C(=O)c3ccc(F)cc3)CC2)cc1 | -7% | -2% | 6% | 13 | -1% | 11
O=C(O)CCSc1ccccn1 | -15% | 1% | -17% | -1 | 0% | -3
COCC(=O)Oc1c(Sc2ccc(C)cc2)c(C)nn1C(C)(C)C | -9% | x | x | x | x | x
N#Cc1ccc(C(=O)Nc2ccc(Cl)c(-c3nc4cc(Cl)ccc4o3)c2)c(F)c1 | 1% | x | x | x | x | x
O=C(CSCc1ccccc1F)NCc1ccccc1 | 4% | 1% | 7% | 72 | 1% | 44*
CCC1=[N+](CC(=O)c2ccc(C)cc2)CCn2c(C)ccc21 | -12% | 3% | 1% | 13 | -6% | 23*
Fc1ccccc1Nc1n[nH]c(=S)s1 | u | -22% | -7% | 69* | 2% | 26*
O=C1c2ccccc2C(=O)C1c1ccc(O)cc1 | -21% | 4% | -26% | 70* | 2% | 28*
C/C=C/c1ccc(OCCOc2cccc3cccnc23)c(OC)c1 | 6% | -9% | -24% | 36 | 3% | 22*
CCC(c1nnnn1Cc1ccco1)N(CCc1ccccc1)Cc1cc2cc(C)ccc2[nH]c1=O (centres undefined) | -1% | u | 12% | -17 | 4% | -7
COc1ccc2nc(NC(=O)c3cnccn3)sc2c1 | -16% | 6% | 19% | 119* | u | 31*
CCOC(=O)Cc1csc(NC(=O)CN2CCCCC2)n1 | -6% | u | 22% | -15 | -1% | -4
Cc1ccc(C)c(NC(=O)Cn2c(=O)ccc3cc(S(=O)(=O)N4CCCC4)ccc32)c1 | -5% | x | x | x | x | x
CC(=O)Nc1c(C(=O)O)oc2ccc(Cl)cc12 | 7% | 16% | 10% | -10 | 0% | -1
O=C(Nc1cccc(Cl)c1)c1ccccc1NC(=O)C1CCCCC1C(=O)O (centres undefined) | -3% | 23% | 2% | 27 | 5% | 21*
CCCC(=O)Nc1sc(C)c(C)c1C#N | 8% | -4% | -11% | 25 | -1% | -5
SMILES | TbPYK inhibitor | FBPA Giardia inh | RE007 growth inh | Shiga inhibitor | LmPK inhibitor | CHX counter
Cc1ccc(O)c(NC(=O)c2cccc(NC(=O)c3ccco3)c2)c1 | -11% | 7% | 10% | 58* | -1% | 30*
N#Cc1cnc(SCC(=O)c2ccccc2)nc1N | -8% | -4% | 2% | 18 | 6% | 11
Cc1nc(CNC(=O)c2cc(COc3ccc(F)cc3Cl)on2)cs1 | 9% | -3% | 4% | 10 | 4% | 8
CCN(CC)S(=O)(=O)c1ccc(OC)c(NC(=O)c2sc3ccccc3c2Cl)c1 | 1% | x | x | x | x | x
COc1ccc(OC(=O)NCCc2ccccc2)cc1 | -1% | -3% | -9% | 62* | 0% | 33*
O=C(COc1ccc2ccccc2c1)Nc1ccncc1 | 4% | 4% | u | 27* | 5% | 27*
CCOC(=O)C1CCCN(c2ncnc3c2oc2ccccc23)C1 (centres undefined) | 2% | -6% | -13% | 47 | 0% | 17*
Cc1cc2oc(=O)cc(Cn3ncc(Cl)c(Cl)c3=O)c2cc1Cl | -3% | 3% | u | 8 | 4% | -2
CC(=O)Nc1ccc(C2=NN(c3ccccc3)C(c3cccs3)C2)cc1 (centres undefined) | 0% | -6% | 51% | 88* | 3% | 70*
O=C(/C=C/c1ccco1)Nc1ccccn1 | -21% | 1% | -23% | 43* | 14µM* | 36*
CCCN1CCC(=O)N(CCOc2ccccc2)CC1 | -1% | 13% | 1% | 4 | -6% | 3
O=[N+]([O-])c1cc(-c2ccc(/C=N/n3cnnc3)o2)ccc1Cl | -2% | 3% | -3% | -12 | 1% | -1
Cc1ccc(CN(Cc2ccco2)C(=O)c2ccc(OCC(C)C)cc2)cc1 | 1% | x | x | x | x | x
CN(C)CC/C=C1\c2ccccc2COc2ccc(CC(=O)O)cc21 | 10% | x | x | x | x | x
CSc1ccc(C2C(C(=O)c3ccco3)=C(O)C(=O)N2c2nnc(SC)s2)cc1 (centres undefined) | -28% | x | -13% | 75* | 10% | 36*
O=S(=O)(c1ccccc1)N1CCC2(CCCN(Cc3ccccc3)C2)CC1 | 2% | -1% | x | x | x | x
COc1ccc(C(=O)NCCn2ccc3ccccc32)cc1OC | -8% | 13% | 2% | 23 | 3% | 18*
CCCOc1ccc(CNC(=O)CCC(=O)n2ncc3cc(C)ccc32)cc1 | -16% | 4% | -11% | -4 | 0% | -3
O=[N+]([O-])CC(=Nc1ccc(Cl)cc1)N/N=C\c1oc(O)c2ccccc12 | 1% | -12% | 6% | 48 | -5% | 21*
Cc1cccnc1Nc1nc(-c2ccccn2)cs1 | -8% | u | 40µM* | 126* | -5% | 47*
O=C(O)c1ccc(N2C(=O)CC(N3CCC(c4nc5ccccc5[nH]4)CC3)C2=O)cc1 (centres undefined) | -12% | u | 0% | -6 | 0% | 1
CCOC(=O)N1CCC(=NNc2ccc(S(N)(=O)=O)cc2[N+](=O)[O-])CC1 | -9% | 0% | -8% | -6 | -1% | 0
CC(C)C(NC(=O)OCc1ccccc1)C(=O)OCC(=O)N1CCCCC1 (centres undefined) | 2% | 3% | 10% | 69* | -2% | 44*
O=c1c(Br)c(N2CCCC2)cnn1-c1ccccc1 | -4% | 3% | 6% | 81* | -1% | 47*
Cc1ccc2nc(NC(=O)/C=C/c3ccc4c(c3)OCO4)sc2c1 | -2% | -3% | 2% | 10 | 4% | 3
Cc1nonc1CN(C)C(=O)c1cc(COc2ccc(F)cc2Cl)on1 | 1% | x | 2% | 58* | -1% | 46*
COc1ccc(C(=O)NNc2ncnc3c2cnn3-c2ccccc2)cc1 | -2% | x | x | x | x | x
